Assay [1] concerns the target T1, Serine/threonine-protein kinase 17A (Homo sapiens) (UniProt Q9UEE5).
T1 sequence (whole entry): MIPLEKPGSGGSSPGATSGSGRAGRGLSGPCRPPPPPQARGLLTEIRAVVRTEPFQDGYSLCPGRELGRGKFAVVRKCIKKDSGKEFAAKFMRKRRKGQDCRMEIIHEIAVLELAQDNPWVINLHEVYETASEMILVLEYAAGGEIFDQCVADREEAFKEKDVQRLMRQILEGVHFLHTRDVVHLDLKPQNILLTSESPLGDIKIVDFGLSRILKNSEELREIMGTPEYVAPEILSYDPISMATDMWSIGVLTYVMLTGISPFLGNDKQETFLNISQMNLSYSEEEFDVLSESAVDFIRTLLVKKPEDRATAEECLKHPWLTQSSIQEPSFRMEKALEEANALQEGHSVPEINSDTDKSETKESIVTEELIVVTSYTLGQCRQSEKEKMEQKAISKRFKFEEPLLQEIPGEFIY
The settings on record: at 10 µM.

Assay [2] addresses T2, Dual specificity tyrosine-phosphorylation-regulated kinase 2 (Homo sapiens) (UniProt Q92630).
T2 sequence (whole entry): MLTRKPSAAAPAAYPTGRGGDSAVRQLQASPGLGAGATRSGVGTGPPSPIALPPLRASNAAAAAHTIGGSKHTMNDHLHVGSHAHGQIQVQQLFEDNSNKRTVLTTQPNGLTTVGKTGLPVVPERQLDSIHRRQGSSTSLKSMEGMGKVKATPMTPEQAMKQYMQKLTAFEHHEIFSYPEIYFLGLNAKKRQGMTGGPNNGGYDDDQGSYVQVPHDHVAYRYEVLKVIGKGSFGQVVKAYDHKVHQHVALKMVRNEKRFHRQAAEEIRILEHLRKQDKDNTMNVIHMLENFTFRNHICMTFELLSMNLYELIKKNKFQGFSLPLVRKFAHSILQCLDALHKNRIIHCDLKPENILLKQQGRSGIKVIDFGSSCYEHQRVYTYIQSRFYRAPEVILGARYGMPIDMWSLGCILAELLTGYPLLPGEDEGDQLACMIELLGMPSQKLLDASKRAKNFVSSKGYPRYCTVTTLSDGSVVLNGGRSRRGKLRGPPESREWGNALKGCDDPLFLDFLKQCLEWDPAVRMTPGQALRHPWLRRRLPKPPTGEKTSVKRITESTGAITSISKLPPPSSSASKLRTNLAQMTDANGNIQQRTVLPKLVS
The settings on record: at 10 µM.

Assay [3] concerns the target T3, Ephrin type-A receptor 1 (Homo sapiens) (UniProt P21709).
T3 sequence (whole entry): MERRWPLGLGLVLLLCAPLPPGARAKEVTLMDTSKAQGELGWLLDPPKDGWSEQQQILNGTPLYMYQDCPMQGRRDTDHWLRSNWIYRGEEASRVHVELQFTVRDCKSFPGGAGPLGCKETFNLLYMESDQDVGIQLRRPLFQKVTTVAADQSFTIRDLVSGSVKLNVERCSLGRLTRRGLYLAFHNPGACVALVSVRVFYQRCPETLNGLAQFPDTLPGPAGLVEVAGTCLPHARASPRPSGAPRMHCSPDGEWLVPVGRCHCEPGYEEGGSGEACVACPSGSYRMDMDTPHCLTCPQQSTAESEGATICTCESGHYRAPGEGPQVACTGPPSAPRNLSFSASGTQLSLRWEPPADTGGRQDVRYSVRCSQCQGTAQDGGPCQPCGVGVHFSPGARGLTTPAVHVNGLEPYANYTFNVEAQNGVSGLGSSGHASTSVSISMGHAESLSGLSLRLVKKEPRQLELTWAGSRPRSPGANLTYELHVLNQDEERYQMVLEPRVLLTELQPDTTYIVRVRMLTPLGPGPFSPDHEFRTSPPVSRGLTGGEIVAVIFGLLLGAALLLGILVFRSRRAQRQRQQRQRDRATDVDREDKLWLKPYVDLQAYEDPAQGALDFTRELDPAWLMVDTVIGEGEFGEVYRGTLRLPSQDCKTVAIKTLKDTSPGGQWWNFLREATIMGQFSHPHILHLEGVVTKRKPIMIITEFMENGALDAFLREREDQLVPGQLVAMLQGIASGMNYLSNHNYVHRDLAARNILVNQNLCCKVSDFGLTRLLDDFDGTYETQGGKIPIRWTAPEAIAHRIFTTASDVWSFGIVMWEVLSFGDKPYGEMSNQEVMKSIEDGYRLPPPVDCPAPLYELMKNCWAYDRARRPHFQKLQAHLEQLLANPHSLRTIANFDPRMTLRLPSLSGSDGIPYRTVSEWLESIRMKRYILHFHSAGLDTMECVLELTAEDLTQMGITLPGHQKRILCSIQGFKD
The settings on record: at 1 µM.

Assay [4] addresses T3, Ephrin type-A receptor 1 (Homo sapiens). The settings on record: at 10 µM.
The target in assay [5] is Ephrin type-A receptor 2 (Homo sapiens) (UniProt P29317). The settings on record: at 1 µM.
Ephrin type-A receptor 2 (Homo sapiens), sequence (P29317 whole entry): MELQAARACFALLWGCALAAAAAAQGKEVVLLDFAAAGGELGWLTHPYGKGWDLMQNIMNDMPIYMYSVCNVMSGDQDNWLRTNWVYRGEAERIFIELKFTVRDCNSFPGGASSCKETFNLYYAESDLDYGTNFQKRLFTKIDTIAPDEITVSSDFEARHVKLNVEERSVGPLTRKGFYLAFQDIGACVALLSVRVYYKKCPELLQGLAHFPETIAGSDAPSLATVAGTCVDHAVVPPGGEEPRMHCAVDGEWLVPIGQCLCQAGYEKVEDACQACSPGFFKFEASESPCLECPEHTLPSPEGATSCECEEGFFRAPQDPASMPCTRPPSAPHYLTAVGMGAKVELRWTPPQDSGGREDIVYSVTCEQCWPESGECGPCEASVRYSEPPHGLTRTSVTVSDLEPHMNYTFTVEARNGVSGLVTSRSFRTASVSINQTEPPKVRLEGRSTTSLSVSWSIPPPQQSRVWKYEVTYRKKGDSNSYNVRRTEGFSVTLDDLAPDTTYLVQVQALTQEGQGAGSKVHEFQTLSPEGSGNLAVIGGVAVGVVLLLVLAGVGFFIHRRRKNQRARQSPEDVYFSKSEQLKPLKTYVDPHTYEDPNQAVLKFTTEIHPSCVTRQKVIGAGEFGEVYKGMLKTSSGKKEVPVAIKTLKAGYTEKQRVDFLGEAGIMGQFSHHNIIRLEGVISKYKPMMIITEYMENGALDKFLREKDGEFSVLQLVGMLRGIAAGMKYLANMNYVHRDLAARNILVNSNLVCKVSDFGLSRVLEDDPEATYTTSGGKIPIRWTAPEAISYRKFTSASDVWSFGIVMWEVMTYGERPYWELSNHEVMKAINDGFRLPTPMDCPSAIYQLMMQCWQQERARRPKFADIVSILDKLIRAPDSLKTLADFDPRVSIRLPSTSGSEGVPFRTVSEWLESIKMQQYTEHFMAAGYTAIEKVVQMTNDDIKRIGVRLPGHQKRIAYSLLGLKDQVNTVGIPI
Assay [6] shares this target. The settings on record: at 10 µM.
Assay [7] has as its target T4, Ephrin type-A receptor 3 (Homo sapiens) (UniProt P29320).
T4 sequence (whole entry): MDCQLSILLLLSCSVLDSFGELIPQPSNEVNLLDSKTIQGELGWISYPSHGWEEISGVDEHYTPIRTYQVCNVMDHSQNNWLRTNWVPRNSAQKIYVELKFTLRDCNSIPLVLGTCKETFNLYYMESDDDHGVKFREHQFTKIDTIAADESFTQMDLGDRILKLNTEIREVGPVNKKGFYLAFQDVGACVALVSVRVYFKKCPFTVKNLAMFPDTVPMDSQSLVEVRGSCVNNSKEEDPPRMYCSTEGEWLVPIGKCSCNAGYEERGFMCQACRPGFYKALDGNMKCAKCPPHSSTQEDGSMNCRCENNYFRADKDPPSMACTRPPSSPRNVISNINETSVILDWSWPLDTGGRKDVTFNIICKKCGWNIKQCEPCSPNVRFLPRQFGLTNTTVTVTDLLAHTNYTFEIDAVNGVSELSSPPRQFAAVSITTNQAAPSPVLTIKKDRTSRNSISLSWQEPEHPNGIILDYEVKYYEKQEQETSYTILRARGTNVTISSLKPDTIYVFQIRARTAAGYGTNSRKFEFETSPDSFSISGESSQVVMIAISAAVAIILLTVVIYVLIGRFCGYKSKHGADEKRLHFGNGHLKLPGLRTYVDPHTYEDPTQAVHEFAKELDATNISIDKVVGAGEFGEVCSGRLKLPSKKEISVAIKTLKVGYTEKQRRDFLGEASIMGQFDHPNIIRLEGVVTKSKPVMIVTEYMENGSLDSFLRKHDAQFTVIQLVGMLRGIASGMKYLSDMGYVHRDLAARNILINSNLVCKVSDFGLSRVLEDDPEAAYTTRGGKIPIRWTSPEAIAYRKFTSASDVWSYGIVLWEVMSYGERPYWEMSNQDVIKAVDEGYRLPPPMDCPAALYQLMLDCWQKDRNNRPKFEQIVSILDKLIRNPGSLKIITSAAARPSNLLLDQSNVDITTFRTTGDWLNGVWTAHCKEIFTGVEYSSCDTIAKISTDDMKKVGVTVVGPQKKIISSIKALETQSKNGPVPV
Particulars: at 1 µM.

Assay [8] deals with T4, Ephrin type-A receptor 3 (Homo sapiens). Particulars: at 10 µM.
Assay [9] addresses Ephrin type-A receptor 5 (Homo sapiens) (UniProt P54756). The settings on record: at 1 µM.
Assay [10] shares this target. Particulars: at 10 µM.
Assay [11] has as its target Ephrin type-A receptor 7 (Homo sapiens) (UniProt Q15375). The settings on record: at 1 µM.
Assay [12] has the same target. Particulars: at 10 µM.
The target of assay [13] is T5, Ephrin type-A receptor 8 (Homo sapiens) (UniProt P29322).
T5 sequence (whole entry): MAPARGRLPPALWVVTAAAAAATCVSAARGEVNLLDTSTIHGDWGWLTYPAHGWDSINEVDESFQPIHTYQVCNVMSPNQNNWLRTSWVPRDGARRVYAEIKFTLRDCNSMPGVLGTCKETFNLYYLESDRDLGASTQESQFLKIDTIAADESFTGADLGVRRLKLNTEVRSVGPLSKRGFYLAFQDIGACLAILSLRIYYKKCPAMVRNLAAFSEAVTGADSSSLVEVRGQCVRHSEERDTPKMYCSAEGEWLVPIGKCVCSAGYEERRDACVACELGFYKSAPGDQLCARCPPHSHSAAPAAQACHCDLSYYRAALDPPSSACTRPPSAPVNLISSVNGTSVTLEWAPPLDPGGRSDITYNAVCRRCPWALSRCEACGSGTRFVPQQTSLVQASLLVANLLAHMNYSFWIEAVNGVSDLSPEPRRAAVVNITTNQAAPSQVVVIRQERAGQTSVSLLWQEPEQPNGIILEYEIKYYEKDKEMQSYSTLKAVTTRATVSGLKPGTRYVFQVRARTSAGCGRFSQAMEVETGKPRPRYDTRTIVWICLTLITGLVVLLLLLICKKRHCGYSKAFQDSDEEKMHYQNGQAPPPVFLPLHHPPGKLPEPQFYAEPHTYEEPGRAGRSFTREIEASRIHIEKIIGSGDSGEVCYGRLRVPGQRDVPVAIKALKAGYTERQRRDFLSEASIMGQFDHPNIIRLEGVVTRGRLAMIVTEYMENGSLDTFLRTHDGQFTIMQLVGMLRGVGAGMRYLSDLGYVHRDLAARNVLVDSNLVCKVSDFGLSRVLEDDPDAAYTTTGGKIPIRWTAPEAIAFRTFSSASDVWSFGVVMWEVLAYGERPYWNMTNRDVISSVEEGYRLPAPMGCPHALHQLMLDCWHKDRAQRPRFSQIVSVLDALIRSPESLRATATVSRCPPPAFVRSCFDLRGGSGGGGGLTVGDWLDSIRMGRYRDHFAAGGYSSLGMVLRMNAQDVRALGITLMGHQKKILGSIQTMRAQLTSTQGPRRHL
The settings on record: at 1 µM.

Assay [14] addresses T5, Ephrin type-A receptor 8 (Homo sapiens). The settings on record: at 10 µM.
The target in assay [15] is T6, Ephrin type-B receptor 1 (Homo sapiens) (UniProt P54762).
T6 sequence (whole entry): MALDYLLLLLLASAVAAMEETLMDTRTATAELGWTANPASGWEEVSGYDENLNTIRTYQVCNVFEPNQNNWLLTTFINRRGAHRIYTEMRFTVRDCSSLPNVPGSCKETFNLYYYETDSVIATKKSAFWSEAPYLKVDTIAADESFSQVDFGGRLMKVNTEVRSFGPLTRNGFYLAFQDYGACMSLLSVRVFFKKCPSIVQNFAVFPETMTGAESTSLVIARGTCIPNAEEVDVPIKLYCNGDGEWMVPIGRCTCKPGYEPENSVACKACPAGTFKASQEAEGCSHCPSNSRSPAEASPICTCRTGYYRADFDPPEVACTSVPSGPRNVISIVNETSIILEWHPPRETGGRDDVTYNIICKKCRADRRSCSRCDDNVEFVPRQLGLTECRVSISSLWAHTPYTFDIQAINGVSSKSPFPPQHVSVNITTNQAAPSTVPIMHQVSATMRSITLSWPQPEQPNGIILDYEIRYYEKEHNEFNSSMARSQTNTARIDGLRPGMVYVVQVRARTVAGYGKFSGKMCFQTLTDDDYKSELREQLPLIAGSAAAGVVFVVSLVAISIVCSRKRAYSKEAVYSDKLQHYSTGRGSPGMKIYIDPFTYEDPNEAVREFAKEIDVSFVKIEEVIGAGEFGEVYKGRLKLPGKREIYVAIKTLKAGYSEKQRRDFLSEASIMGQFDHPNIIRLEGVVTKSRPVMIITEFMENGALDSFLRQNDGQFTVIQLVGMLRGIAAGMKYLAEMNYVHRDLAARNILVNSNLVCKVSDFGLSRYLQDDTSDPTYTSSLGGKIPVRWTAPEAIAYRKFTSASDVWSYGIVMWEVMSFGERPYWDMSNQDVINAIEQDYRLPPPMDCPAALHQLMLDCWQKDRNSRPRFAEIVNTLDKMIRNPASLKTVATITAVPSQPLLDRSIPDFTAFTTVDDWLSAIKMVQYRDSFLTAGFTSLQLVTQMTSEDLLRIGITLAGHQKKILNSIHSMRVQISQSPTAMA
The settings on record: at 1 µM.

The target of assay [16] is T2, Dual specificity tyrosine-phosphorylation-regulated kinase 2 (Homo sapiens). Particulars: at 1 µM.
For assay [17], the target named is Ephrin type-A receptor 4 (Homo sapiens) (UniProt P54764). The settings on record: at 1 µM.
Ephrin type-A receptor 4 (Homo sapiens), sequence (P54764 whole entry): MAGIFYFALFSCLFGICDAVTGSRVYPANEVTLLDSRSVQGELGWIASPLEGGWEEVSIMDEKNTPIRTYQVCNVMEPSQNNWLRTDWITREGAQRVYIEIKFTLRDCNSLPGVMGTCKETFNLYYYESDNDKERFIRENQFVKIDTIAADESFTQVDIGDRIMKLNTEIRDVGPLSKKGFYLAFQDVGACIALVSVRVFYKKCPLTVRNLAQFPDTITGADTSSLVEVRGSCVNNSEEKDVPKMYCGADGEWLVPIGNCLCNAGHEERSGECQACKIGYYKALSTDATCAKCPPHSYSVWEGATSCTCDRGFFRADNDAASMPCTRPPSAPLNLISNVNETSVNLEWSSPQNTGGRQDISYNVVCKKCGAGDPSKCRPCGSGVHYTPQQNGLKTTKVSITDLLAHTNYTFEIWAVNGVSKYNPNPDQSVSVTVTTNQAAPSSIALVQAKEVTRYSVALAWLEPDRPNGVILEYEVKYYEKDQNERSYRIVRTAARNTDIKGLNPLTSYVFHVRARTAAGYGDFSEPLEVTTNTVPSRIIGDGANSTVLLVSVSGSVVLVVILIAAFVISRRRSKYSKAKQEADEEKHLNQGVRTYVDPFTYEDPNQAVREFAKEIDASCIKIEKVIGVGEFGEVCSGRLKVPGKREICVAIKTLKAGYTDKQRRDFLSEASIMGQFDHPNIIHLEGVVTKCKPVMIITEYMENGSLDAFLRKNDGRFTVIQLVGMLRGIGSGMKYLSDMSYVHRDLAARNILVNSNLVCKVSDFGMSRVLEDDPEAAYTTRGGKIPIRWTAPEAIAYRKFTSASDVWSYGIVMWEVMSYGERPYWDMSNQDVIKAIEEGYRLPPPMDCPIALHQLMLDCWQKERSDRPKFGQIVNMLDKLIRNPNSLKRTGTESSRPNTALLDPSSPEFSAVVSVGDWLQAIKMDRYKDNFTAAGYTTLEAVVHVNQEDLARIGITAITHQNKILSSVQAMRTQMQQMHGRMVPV
Assay [18] has the same target. The settings on record: at 10 µM.
Assay [19] has as its target Epidermal growth factor receptor (Homo sapiens) (UniProt P00533). Particulars: at 10 µM.

Ephrin type-A receptor 5 (Homo sapiens), sequence (P54756 whole entry): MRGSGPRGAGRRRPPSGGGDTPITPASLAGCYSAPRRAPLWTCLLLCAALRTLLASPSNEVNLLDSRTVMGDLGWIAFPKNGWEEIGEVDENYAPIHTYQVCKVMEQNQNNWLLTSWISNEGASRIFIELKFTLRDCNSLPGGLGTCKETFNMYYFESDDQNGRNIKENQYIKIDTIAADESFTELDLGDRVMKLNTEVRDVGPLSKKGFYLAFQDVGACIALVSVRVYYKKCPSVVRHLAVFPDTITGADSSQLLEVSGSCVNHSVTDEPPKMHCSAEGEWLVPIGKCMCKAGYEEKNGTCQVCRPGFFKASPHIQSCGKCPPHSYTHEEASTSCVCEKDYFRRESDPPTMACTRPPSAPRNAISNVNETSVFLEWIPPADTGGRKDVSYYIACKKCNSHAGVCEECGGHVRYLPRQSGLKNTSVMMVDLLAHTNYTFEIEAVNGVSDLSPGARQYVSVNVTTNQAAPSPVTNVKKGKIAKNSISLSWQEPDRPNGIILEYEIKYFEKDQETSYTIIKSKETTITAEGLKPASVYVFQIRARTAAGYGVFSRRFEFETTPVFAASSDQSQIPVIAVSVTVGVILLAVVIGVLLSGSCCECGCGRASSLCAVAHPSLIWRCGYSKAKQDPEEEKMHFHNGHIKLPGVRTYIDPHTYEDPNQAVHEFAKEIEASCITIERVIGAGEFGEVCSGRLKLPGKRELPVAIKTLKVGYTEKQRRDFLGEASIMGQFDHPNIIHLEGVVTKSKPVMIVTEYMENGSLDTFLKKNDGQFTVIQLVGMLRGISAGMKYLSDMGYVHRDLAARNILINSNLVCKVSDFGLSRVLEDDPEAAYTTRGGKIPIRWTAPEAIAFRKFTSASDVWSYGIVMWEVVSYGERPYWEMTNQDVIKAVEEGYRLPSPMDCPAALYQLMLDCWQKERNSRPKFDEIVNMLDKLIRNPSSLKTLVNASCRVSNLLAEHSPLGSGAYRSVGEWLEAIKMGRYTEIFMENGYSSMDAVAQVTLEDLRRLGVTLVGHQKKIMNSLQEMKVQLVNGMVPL
Ephrin type-A receptor 7 (Homo sapiens), sequence (Q15375 28-998 limits assumed): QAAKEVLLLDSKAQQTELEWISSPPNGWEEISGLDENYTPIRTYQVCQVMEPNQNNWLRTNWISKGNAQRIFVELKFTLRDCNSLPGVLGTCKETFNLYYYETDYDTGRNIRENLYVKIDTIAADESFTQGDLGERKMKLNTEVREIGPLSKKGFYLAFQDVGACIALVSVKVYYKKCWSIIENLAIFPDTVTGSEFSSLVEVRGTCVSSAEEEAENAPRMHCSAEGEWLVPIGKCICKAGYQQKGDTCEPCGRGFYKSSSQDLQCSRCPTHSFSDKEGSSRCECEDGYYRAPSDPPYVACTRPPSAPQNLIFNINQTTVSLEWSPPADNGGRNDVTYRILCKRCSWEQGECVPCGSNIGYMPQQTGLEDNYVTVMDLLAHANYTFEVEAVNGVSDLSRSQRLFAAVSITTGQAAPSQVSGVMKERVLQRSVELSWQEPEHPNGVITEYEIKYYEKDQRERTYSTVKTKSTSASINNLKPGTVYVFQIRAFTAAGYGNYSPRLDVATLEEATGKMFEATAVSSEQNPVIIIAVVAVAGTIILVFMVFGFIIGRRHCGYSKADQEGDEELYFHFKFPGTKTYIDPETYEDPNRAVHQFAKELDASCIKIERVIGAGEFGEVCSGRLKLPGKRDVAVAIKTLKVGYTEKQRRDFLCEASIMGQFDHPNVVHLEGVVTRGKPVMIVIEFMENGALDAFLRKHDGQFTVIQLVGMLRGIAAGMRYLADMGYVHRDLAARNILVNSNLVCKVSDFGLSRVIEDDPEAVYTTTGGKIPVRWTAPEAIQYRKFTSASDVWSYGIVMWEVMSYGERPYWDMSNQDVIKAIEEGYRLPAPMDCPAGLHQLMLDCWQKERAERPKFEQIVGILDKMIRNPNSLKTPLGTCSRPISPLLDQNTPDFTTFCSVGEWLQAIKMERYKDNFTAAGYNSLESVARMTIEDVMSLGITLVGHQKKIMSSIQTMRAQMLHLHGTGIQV

Take `COc1cc2nccc(Oc3ccc(NC(=S)NC(=O)c4ccccc4C)cc3)c2cc1OC`: the residual activity (in general, the signal under treatment as a percentage of the control signal) came out at 92% in assay [1]; 91% in assay [2]; 46% in assay [3]; 24% in assay [4]; 91% in assay [5]; 55% in [6]. Besides, the residual activity in [7] was determined as 98%; in assay [8], 67%; in assay [9], 91%; in assay [10] it was 53%; in assay [11], 90%; in [12] it was 56%. Moreover, the residual activity was found to be 75% in assay [13], 49% in [14] and 86% in assay [15].

As for `O=C1NC(=O)c2c1c1c3ccccc3[nH]c1n1cncc21`, the residual activity in assay [1] is 6%; in assay [16], 68%; in assay [2] it was 57%; in assay [3], 74%; in [4], 50%; in [5] it was 87%. Also, the residual activity is 86% in [6]; 91% in [7]; 83% in assay [8]; 98% in assay [17]; 94% in assay [18]; 105% in assay [9]. Also, the residual activity came out at 76% in assay [10], 88% in [13], 93% in assay [14] and 90% in assay [15].

`Nc1nccc(-c2c(-c3ccc(F)cc3)ncn2C2CCNCC2)n1`: the residual activity in [1] was determined as 21%; in [16] it was 83%; in [2], 40%; in [19], 84%; in assay [3] it was 119%; in [4] it was 45%. For the same compound, the residual activity worked out at 71% in assay [18], 113% in [9], 72% in assay [10] and 60% in assay [14].

(Values after ChEMBL document CHEMBL2218924, “A broad activity screen in support of a chemogenomic map for kinase signalling research and drug discovery” (Biochem J, 2013).)
